Measurements reported in paper PMC10812921, “Transcriptional Coactivator BOB1 (OBF1, OCA-B) Modulates the Specificity of DNA Recognition by the POU-Domain Factors OCT1 and OCT2 in a Monomeric Configuration”.

The sequences below were run against POU1 (OCT1 POU domain);BOB1 (OBF1, OCA-B) (human;human, UniProt P14859;Q16633 260-458;1-256, |) (assay: EMSA-SELEX-seq; with BOB1 (ternary complex band); 20 mM Tris-HCl pH 7.6, 140 mM NaCl, 10% glycerol, 0.5 mM EDTA, 0.05% Triton X-100, 0.1 mg/mL BSA, 0.1 mg/mL poly(dI-dC), 5 mM DTT, room temperature, 20 min; high values mean tight binding). Conditions: protein: recombinant;recombinant; copies: 1;1; dsDNA, one strand shown.
Outline: (§1)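 Tagged POU-domain proteins were expressed in E. coli BL21, purified under denaturing conditions and renatured. Then 30 ng was mixed with 300 ng of a PCR-amplified double-stranded random 35-nt library, with or without 28 ng coactivator protein, in 20 μL Tris–HCl pH 7.6 binding buffer for 20 min at RT. Complex bands were cut from native 6% PAGE, eluted and PCR-amplified over four rounds, then Illumina-sequenced. Binding preference is the percentage of sequenced 8-mers matching a motif pattern.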

Question: How did the binding signal turn out when ACGAAAAG was run?
Answer: 0.046 % of ANNNNAAN 8-mers

Question: Which binding signal does the source give for ATCTCAAT here?
Answer: 0.0558 % of ANNNNAAN 8-mers

Question: With ACGCTAAA as the sequence, how does the binding signal read?
Answer: 0.0281 % of ANNNNAAN 8-mers

Question: AAGACAAT was tested. Which binding signal did it give?
Answer: 0.0382 % of ANNNNAAN 8-mers

Question: How did the binding signal turn out when AGATTAAG was run?
Answer: 0.0581 % of ANNNNAAN 8-mers

Question: For ATGAAAAC, which binding signal is on record?
Answer: 0.0956 % of ANNNNAAN 8-mers

Question: Which binding signal does the source give for AAACAAAG here?
Answer: 0.165 % of ANNNNAAN 8-mers

Question: AATGAAAA was tested. Which binding signal did it give?
Answer: 0.202 % of ANNNNAAN 8-mers

Question: AGTAGAAT was tested. Which binding signal did it give?
Answer: 0.0578 % of ANNNNAAN 8-mers

Question: With AGTGGAAG as the sequence, how does the binding signal read?
Answer: 0.0414 % of ANNNNAAN 8-mers

Question: Which binding signal does the source give for ACATTAAG here?
Answer: 0.0539 % of ANNNNAAN 8-mers

Question: Which binding signal does the source give for AGCATAAC here?
Answer: 0.0207 % of ANNNNAAN 8-mers

Question: AGCACAAA was tested. Which binding signal did it give?
Answer: 0.0277 % of ANNNNAAN 8-mers

Question: With ACAGGAAA as the sequence, how does the binding signal read?
Answer: 0.0702 % of ANNNNAAN 8-mers

Question: For ACAGAAAC, which binding signal is on record?
Answer: 0.0269 % of ANNNNAAN 8-mers

Question: AGGAAAAT was tested. Which binding signal did it give?
Answer: 0.507 % of ANNNNAAN 8-mers

Question: AATAAAAC was tested. Which binding signal did it give?
Answer: 0.0757 % of ANNNNAAN 8-mers

Question: How did the binding signal turn out when ACTTTAAG was run?
Answer: 0.0332 % of ANNNNAAN 8-mers

Question: With AAGCCAAC as the sequence, how does the binding signal read?
Answer: 0.0109 % of ANNNNAAN 8-mers

Question: With ATTTAAAC as the sequence, how does the binding signal read?
Answer: 0.117 % of ANNNNAAN 8-mers

Question: How did the binding signal turn out when AATACAAT was run?
Answer: 0.0663 % of ANNNNAAN 8-mers

Question: With ATCCCAAG as the sequence, how does the binding signal read?
Answer: 0.0246 % of ANNNNAAN 8-mers

Question: AGCAGAAC was tested. Which binding signal did it give?
Answer: 0.0211 % of ANNNNAAN 8-mers

Question: For AGAAGAAG, which binding signal is on record?
Answer: 0.0379 % of ANNNNAAN 8-mers

Question: ATAAAAAA was tested. Which binding signal did it give?
Answer: 0.0823 % of ANNNNAAN 8-mers

Question: AAATCAAA was tested. Which binding signal did it give?
Answer: 0.194 % of ANNNNAAN 8-mers

Question: ACGACAAA was tested. Which binding signal did it give?
Answer: 0.0222 % of ANNNNAAN 8-mers

Question: Which binding signal does the source give for AATTCAAT here?
Answer: 0.0948 % of ANNNNAAN 8-mers

Question: Which binding signal does the source give for ATTTCAAA here?
Answer: 0.103 % of ANNNNAAN 8-mers

Question: How did the binding signal turn out when AAGTGAAC was run?
Answer: 0.0254 % of ANNNNAAN 8-mers

Question: Which binding signal does the source give for AGTTAAAT here?
Answer: 0.217 % of ANNNNAAN 8-mers

Question: For ACTTCAAA, which binding signal is on record?
Answer: 0.0336 % of ANNNNAAN 8-mers

Question: With AATGCAAG as the sequence, how does the binding signal read?
Answer: 0.0749 % of ANNNNAAN 8-mers

Question: With ACCGGAAT as the sequence, how does the binding signal read?
Answer: 0.0398 % of ANNNNAAN 8-mers

Question: How did the binding signal turn out when AGGGAAAT was run?
Answer: 0.963 % of ANNNNAAN 8-mers

Question: Which binding signal does the source give for AGGTCAAT here?
Answer: 0.0437 % of ANNNNAAN 8-mers

Question: With ATATAAAG as the sequence, how does the binding signal read?
Answer: 0.0597 % of ANNNNAAN 8-mers

Question: Which binding signal does the source give for AGTTCAAA here?
Answer: 0.0386 % of ANNNNAAN 8-mers

Question: Which binding signal does the source give for AGTGGAAT here?
Answer: 0.0847 % of ANNNNAAN 8-mers

These sequences were tested against T1, POU2 (OCT2 POU domain);BOB1 (OBF1, OCA-B) (human;human, UniProt P09086;Q16633 175-386;1-256, |) in the same assay as above. Conditions: protein: recombinant;recombinant; copies: 1;1; dsDNA, one strand shown.
T1 sequence 1: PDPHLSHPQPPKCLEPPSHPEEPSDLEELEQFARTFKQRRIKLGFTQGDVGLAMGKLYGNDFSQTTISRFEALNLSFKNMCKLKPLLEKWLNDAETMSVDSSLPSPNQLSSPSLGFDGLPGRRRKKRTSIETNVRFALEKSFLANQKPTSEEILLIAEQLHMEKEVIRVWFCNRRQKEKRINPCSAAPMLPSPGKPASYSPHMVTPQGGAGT
T1 sequence 2: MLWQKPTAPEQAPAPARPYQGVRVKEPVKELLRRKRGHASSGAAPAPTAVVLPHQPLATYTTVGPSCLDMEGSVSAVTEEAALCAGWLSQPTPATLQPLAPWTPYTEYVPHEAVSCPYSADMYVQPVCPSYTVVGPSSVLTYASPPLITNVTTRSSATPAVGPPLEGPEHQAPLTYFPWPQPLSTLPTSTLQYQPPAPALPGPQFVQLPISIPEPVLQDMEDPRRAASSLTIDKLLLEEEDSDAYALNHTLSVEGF
Outline: as §1

Question: How did the binding signal turn out when ACGAAAAG was run?
Answer: 0.0413 % of ANNNNAAN 8-mers

Question: Which binding signal does the source give for ATCTCAAT here?
Answer: 0.0768 % of ANNNNAAN 8-mers

Question: With ACGCTAAA as the sequence, how does the binding signal read?
Answer: 0.0322 % of ANNNNAAN 8-mers

Question: How did the binding signal turn out when AAGACAAT was run?
Answer: 0.0405 % of ANNNNAAN 8-mers

Question: For AGATTAAG, which binding signal is on record?
Answer: 0.0619 % of ANNNNAAN 8-mers

Question: For ATGAAAAC, which binding signal is on record?
Answer: 0.0586 % of ANNNNAAN 8-mers

Question: Which binding signal does the source give for AAACAAAG here?
Answer: 0.0892 % of ANNNNAAN 8-mers

Question: AATGAAAA was tested. Which binding signal did it give?
Answer: 0.114 % of ANNNNAAN 8-mers

Question: For AGTAGAAT, which binding signal is on record?
Answer: 0.0826 % of ANNNNAAN 8-mers

Question: AGTGGAAG was tested. Which binding signal did it give?
Answer: 0.0405 % of ANNNNAAN 8-mers

Question: Which binding signal does the source give for ACATTAAG here?
Answer: 0.0487 % of ANNNNAAN 8-mers

Question: For AGCATAAC, which binding signal is on record?
Answer: 0.038 % of ANNNNAAN 8-mers

Question: AGCACAAA was tested. Which binding signal did it give?
Answer: 0.033 % of ANNNNAAN 8-mers

Question: Which binding signal does the source give for ACAGGAAA here?
Answer: 0.0603 % of ANNNNAAN 8-mers

Question: How did the binding signal turn out when ACAGAAAC was run?
Answer: 0.0231 % of ANNNNAAN 8-mers

Question: For AGGAAAAT, which binding signal is on record?
Answer: 0.347 % of ANNNNAAN 8-mers

Question: AATAAAAC was tested. Which binding signal did it give?
Answer: 0.0726 % of ANNNNAAN 8-mers

Question: Which binding signal does the source give for ACTTTAAG here?
Answer: 0.0322 % of ANNNNAAN 8-mers

Question: How did the binding signal turn out when AAGCCAAC was run?
Answer: 0.0107 % of ANNNNAAN 8-mers

Question: For ATTTAAAC, which binding signal is on record?
Answer: 0.109 % of ANNNNAAN 8-mers

Question: With AATACAAT as the sequence, how does the binding signal read?
Answer: 0.0982 % of ANNNNAAN 8-mers

Question: How did the binding signal turn out when ATCCCAAG was run?
Answer: 0.0198 % of ANNNNAAN 8-mers

Question: Which binding signal does the source give for AGCAGAAC here?
Answer: 0.014 % of ANNNNAAN 8-mers

Question: Which binding signal does the source give for AGAAGAAG here?
Answer: 0.0454 % of ANNNNAAN 8-mers

Question: ATAAAAAA was tested. Which binding signal did it give?
Answer: 0.0801 % of ANNNNAAN 8-mers

Question: Which binding signal does the source give for AAATCAAA here?
Answer: 0.136 % of ANNNNAAN 8-mers

Question: For ACGACAAA, which binding signal is on record?
Answer: 0.0256 % of ANNNNAAN 8-mers

Question: With AATTCAAT as the sequence, how does the binding signal read?
Answer: 0.125 % of ANNNNAAN 8-mers

Question: For ATTTCAAA, which binding signal is on record?
Answer: 0.0751 % of ANNNNAAN 8-mers

Question: For AAGTGAAC, which binding signal is on record?
Answer: 0.0388 % of ANNNNAAN 8-mers

Question: For AGTTAAAT, which binding signal is on record?
Answer: 0.127 % of ANNNNAAN 8-mers

Question: With ACTTCAAA as the sequence, how does the binding signal read?
Answer: 0.0256 % of ANNNNAAN 8-mers

Question: AATGCAAG was tested. Which binding signal did it give?
Answer: 0.0644 % of ANNNNAAN 8-mers

Question: ACCGGAAT was tested. Which binding signal did it give?
Answer: 0.0454 % of ANNNNAAN 8-mers

Question: For AGGGAAAT, which binding signal is on record?
Answer: 0.713 % of ANNNNAAN 8-mers

Question: How did the binding signal turn out when AGGTCAAT was run?
Answer: 0.0636 % of ANNNNAAN 8-mers

Question: Which binding signal does the source give for ATATAAAG here?
Answer: 0.0603 % of ANNNNAAN 8-mers

Question: How did the binding signal turn out when AGTTCAAA was run?
Answer: 0.0421 % of ANNNNAAN 8-mers

Question: With AGTGGAAT as the sequence, how does the binding signal read?
Answer: 0.104 % of ANNNNAAN 8-mers
